Screening data deposited in PubChem BioAssay by National Center for Advancing Translational Sciences (NCATS).
AID inh – inhibitors of human activation induced cytidine deaminase. Q9GZX7. AID deamination FRET fluorescence, UDG-coupled, 4 h. Potency, µM (doses to about 115 µM), most hits filed as inhibitors. 91,000 compounds, 0.32% hits; further: nearly all actives have a fitted effect of over 25% in size
Target sequence (Q9GZX7 whole entry, looked up): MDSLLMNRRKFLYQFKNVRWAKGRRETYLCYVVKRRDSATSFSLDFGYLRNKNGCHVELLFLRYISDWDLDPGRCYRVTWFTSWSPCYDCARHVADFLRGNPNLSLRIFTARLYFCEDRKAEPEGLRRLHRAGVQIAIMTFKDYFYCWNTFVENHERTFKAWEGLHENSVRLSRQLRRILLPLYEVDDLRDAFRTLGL
UDG counter – blocks uracil-DNA glycosylase in AID counter-screen; AID 1347430; Potency, µM (series often up to 115 µM), most hits filed as inhibitors; FRET deamination/UDG coupled assay, UDG read, 4 h; 91,000 compounds, 0.14% hits; further: nearly all actives have a fitted effect of over 65% in size
Hits are given with their value. Compounds with a hit are over-represented: about 0.47% of the library has one in this group of screens. The call rests on the fitted dose curve; in most records, active means well fitted curve in the direction sought with a large enough effect; inconclusive means small, poorly fitted or top-dose-only effect, or another doubt; inactive means no such curve, though single readings can be large; an effect the other way counts as inactive or inconclusive.

Results for Cc1ccc(C)c(N2CCN(C(=O)Cn3nc(Cc4cccnc4)c4ccccc4c3=O)CC2)c1 ?
AID inh: 70.8µM; UDG counter: inactive

Results for CC(C)(C)c1ccc(-c2nc(SCCOc3ccc(Cl)cc3)n3[nH]c(=O)cc3n2)cc1 ?
AID inh: inconclusive; UDG counter: inactive

How did CC(C)(C)OC(=O)N1CCC(c2c(C(=O)N3CCC(c4ccccc4)C3)cnn2-c2ccc(Cl)cc2)CC1 (stereo unspecified) do in these assays?
AID inh: 40µM; UDG counter: inconclusive

Results for O=C(O)c1ccc(-c2ccc(CO)o2)cc1 ?
AID inh: inactive; UDG counter: inactive

What do the screens show for `CCCCNc1nc(-c2ccc(N(CC)S(C)(=O)=O)cc2)cs1`?
AID inh: inactive; UDG counter: inactive

What do the screens show for `COc1ccc(-c2ocnc2C(=O)Nc2cc(F)ccc2F)cc1OC`?
AID inh: inactive; UDG counter: inactive

What do the screens show for `CCN(CC)CC1CCN(C(=O)CCc2c[nH]c3ccccc23)CC1`?
AID inh: inactive; UDG counter: inactive

How did COCCOc1ccc(C(=O)/C=C/c2ccc(C(=O)OC)o2)cc1 do in these assays?
AID inh: inactive; UDG counter: inactive

Results for CCN(CC)CCNC(=O)c1ccc2c(=O)n3nc(Nc4ccccc4)sc3nc2c1 ?
AID inh: 71µM; UDG counter: inactive

How did Cc1nc(-c2cccc(S(=O)(=O)N3CCC(C(=O)NCc4ccccc4Cl)CC3)c2)no1 do in these assays?
AID inh: inactive; UDG counter: inconclusive

What do the screens show for `COc1ccc(-n2cc(-c3ccccc3)c3c(NC4CCCC4)ncnc32)cc1`?
AID inh: 35µM; UDG counter: inactive

What do the screens show for `COc1ccc(C2CC(=O)Nc3nc(N)sc32)cc1OC1CCCC1` (stereo unspecified)?
AID inh: inconclusive; UDG counter: inactive

How did Clc1cccc(-n2cc(-c3ccccc3)c3c(NC4CCCC4)ncnc32)c1 do in these assays?
AID inh: inconclusive; UDG counter: inactive

What do the screens show for `COc1ccc(-c2noc(N3CCC(C(=O)N4CCN(c5ccccc5OC)CC4)CC3)n2)cc1`?
AID inh: inactive; UDG counter: inconclusive

What do the screens show for `CCCN(Cc1cc(=O)[nH]c2c(C)cc(C)cc12)C(=O)Nc1cc(Cl)c(OC)cc1OC`?
AID inh: inactive; UDG counter: inactive

How did C=CCSC1=N/C(=C\c2ccc(C(C)C)cc2)C(=O)S1 do in these assays?
AID inh: inactive; UDG counter: inactive

What do the screens show for `Cc1ccc(CSC2=Nc3ccccc3C3=NC(CC(=O)NC4CCCCC4)C(=O)N23)c(C)c1` (stereo unspecified)?
AID inh: inactive; UDG counter: inactive

Results for O=C(O)CC/C(=C/c1ccc2ccccc2c1)c1nc2ccccc2s1 ?
AID inh: inactive; UDG counter: inactive

What do the screens show for `CCCN(CCC)CC(O)Cn1cc(/C=C/C(=O)c2ccc(OCC)cc2)c2ccccc21` (stereo unspecified)?
AID inh: 35.5µM; UDG counter: inactive

How did Cc1ccc(CC(=O)N(Cc2nc(-c3ccccc3)no2)C2CCCCC2)cc1 do in these assays?
AID inh: inactive; UDG counter: 79µM

How did Cc1ccc2cc(C(=O)NCc3ccc(N4CCC(C)CC4)nc3)c(C)nc2c1 do in these assays?
AID inh: inactive; UDG counter: inactive
